Assay results published in PubChem BioAssay (NCI).
This is part of a sample that, as a whole, favours compounds with a hit. Of some 79,000 tested, about 15% had one in any assay. Calls of active or inactive are those of the source. No stated cut-off is given here; in the data, active means growth inhibition above about 70%; inactive means the rest.

What was measured:
[1] = NCI Yeast Anticancer Drug Screen. Data for the rad50 strain (AID 155);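 further: 0% = growth of vehicle-only cultures of the same strain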; details: S. cerevisiae rad50 strain growth inhibition; at 50.0 µM; hits give high values
Procedure, shortened: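 A DNA repair-deficient yeast mutant serves as the test organism; compound-induced growth inhibition is calculated against vehicle-treated cells.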

[2] = NCI Yeast Anticancer Drug Screen. Data for the mec2-1 strain (AID 157); details: S. cerevisiae mec2-1 strain, at 50.0 µM, hits give high values
Procedure, shortened: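 Using mec2-1 yeast: add compound, measure growth, express inhibition versus vehicle-treated cultures.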

[3] = NCI Yeast Anticancer Drug Screen. Data for the sgs1 mgt1 strain (AID 161);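 further: 0% = growth of cultures given vehicle only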; details: S. cerevisiae sgs1 mgt1 strain, at 50.0 µM, hits give high values
Procedure, shortened: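 Yeast cells carrying a defined DNA-repair defect were exposed to test compounds. Growth inhibition was measured relative to vehicle-treated controls.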

[4] = NCI Yeast Anticancer Drug Screen. Data for the cln2 rad14 strain (AID 165);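 further: 0% = growth equal to vehicle treated cultures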; details: S. cerevisiae cln2 rad14 strain, at 50.0 µM, hits give high values
Procedure, shortened: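 Yeast strain cln2 rad14, bearing defects in cell cycle control and DNA repair, serves as the test system; values reflect growth inhibition compared with vehicle.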

[5] = NCI Yeast Anticancer Drug Screen. Data for the bub3 strain (AID 167); details: S. cerevisiae bub3 mutant strain, at 50.0 µM, hits give high values
Procedure, shortened: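 Inhibition values come from growth of compound-treated mutant yeast normalised to vehicle-treated controls.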

[6] = NCI Yeast Anticancer Drug Screen. Data for the mlh1 rad18 strain (AID 175); details: S. cerevisiae mlh1 rad18 strain growth inhibition; at 50.0 µM; hits give high values
Procedure, shortened: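 Steps: expose repair-defective yeast to compound; measure growth; express inhibition against vehicle-treated controls.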

CCCC(CC)(CC)CO
growth inhibition [1]: -21.6% (inactive) | growth inhibition [2]: -6.9% (inactive) | growth inhibition [3]: -16.4% (inactive) | growth inhibition [4]: 12.1% (inactive) | growth inhibition [5]: -10.4% (inactive) | growth inhibition [6]: -6.15% (inactive)

O=C1c2ccccc2Cc2ccc(O)cc21
growth inhibition [1]: 47.1% (inactive) | growth inhibition [2]: 21.3% (inactive) | growth inhibition [3]: 11.1% (inactive) | growth inhibition [4]: 10.3% (inactive) | growth inhibition [5]: 11.8% (inactive) | growth inhibition [6]: 10.8% (inactive)

C/C(CC(=O)NCCc1ccccc1)=N\NS(=O)(=O)c1ccc(C)cc1
growth inhibition [1]: 37.1% (inactive) | growth inhibition [2]: -6.6% (inactive) | growth inhibition [3]: 10.2% (inactive) | growth inhibition [4]: 28.3% (inactive) | growth inhibition [5]: -4.2% (inactive) | growth inhibition [6]: 8% (inactive)

CCOC(=O)c1cn2c(nc1=O)N[C@H]1CCCC[C@@H]12
growth inhibition [1]: 37.8% (inactive) | growth inhibition [2]: 11.1% (inactive) | growth inhibition [3]: 0.4% (inactive) | growth inhibition [4]: -2.45% (inactive) | growth inhibition [5]: 8.4% (inactive) | growth inhibition [6]: -1% (inactive)

COS(=O)(=O)OC1(SC)C=C(c2ccccc2)SS1 (stereo not given)
growth inhibition [1]: 73% (active) | growth inhibition [2]: 28.1% (inactive) | growth inhibition [3]: 29.2% (inactive) | growth inhibition [4]: 9.5% (inactive) | growth inhibition [5]: 20.3% (inactive) | growth inhibition [6]: 72.6% (active)

COc1cc2c(cc1OC)C(=O)/C(=C/c1ccc([N+](=O)[O-])cc1)CC2
growth inhibition [1]: -50.2% (inactive) | growth inhibition [2]: -56.5% (inactive) | growth inhibition [3]: -11.9% (inactive) | growth inhibition [4]: -38.2% (inactive) | growth inhibition [5]: -28% (inactive) | growth inhibition [6]: -33.9% (inactive)

Cc1nc(C)c(N2CCN(CN)CC2)c(=O)[nH]1
growth inhibition [1]: -45.2% (inactive) | growth inhibition [2]: -32.8% (inactive) | growth inhibition [3]: -48% (inactive) | growth inhibition [4]: 30.6% (inactive) | growth inhibition [5]: 14.3% (inactive) | growth inhibition [6]: -72.3% (inactive)

C=CC1=C(C)C2=NC1=CC1=NC(=CC3=C(C)C4=C(O)CC(=C5NC(=C2)C(C)C5CCC(=O)OC)C4=N3)C(CC)=C1C (stereo not given)
growth inhibition [1]: 8.85% (inactive) | growth inhibition [2]: -1.5% (inactive) | growth inhibition [3]: 19.4% (inactive) | growth inhibition [4]: 3.65% (inactive) | growth inhibition [5]: -2.05% (inactive) | growth inhibition [6]: 22.2% (inactive)

CCOC(=O)c1cnc2ccccn2c1=O
growth inhibition [1]: 5.15% (inactive) | growth inhibition [2]: 6.15% (inactive) | growth inhibition [3]: 7.3% (inactive) | growth inhibition [4]: 7.2% (inactive) | growth inhibition [5]: -18% (inactive) | growth inhibition [6]: -2.25% (inactive)

O=C1C2CCC(C2)C12CC1(c3ccccc3)C(=O)c3ccccc3N1O2 (stereo not given)
growth inhibition [1]: -9% (inactive) | growth inhibition [2]: -31.6% (inactive) | growth inhibition [3]: -25.1% (inactive) | growth inhibition [4]: 8.85% (inactive) | growth inhibition [5]: 0.25% (inactive) | growth inhibition [6]: -27.4% (inactive)

CN(C)Cc1ccccc1C(=C(c1ccccc1)c1ccccc1)c1ccccc1
growth inhibition [1]: -15.1% (inactive) | growth inhibition [2]: -4.65% (inactive) | growth inhibition [3]: -8% (inactive) | growth inhibition [4]: -23.6% (inactive) | growth inhibition [5]: -0.8% (inactive) | growth inhibition [6]: -10.9% (inactive)

NC(=O)NC(NC(=O)NC(NC(N)=O)c1ccco1)c1ccco1 (stereo not given)
growth inhibition [1]: 11.3% (inactive) | growth inhibition [2]: 15.4% (inactive) | growth inhibition [3]: 10.7% (inactive) | growth inhibition [4]: 6.1% (inactive) | growth inhibition [5]: 2.05% (inactive) | growth inhibition [6]: 15.3% (inactive)

CC[N+]1(C)CC2CCC1C2 (stereo not given)
growth inhibition [1]: 4.55% (inactive) | growth inhibition [2]: 17.1% (inactive) | growth inhibition [3]: 14.5% (inactive) | growth inhibition [4]: -39.9% (inactive) | growth inhibition [5]: 5.85% (inactive) | growth inhibition [6]: -11.8% (inactive)

CCOC(=O)C(C)(C)C(O)C(C)C (stereo not given)
growth inhibition [1]: 20.7% (inactive) | growth inhibition [2]: -18.8% (inactive) | growth inhibition [3]: -15.2% (inactive) | growth inhibition [4]: 48.4% (inactive) | growth inhibition [5]: -12.7% (inactive) | growth inhibition [6]: 3.95% (inactive)

CN=C(N)SCCCCCCSC(N)=NC
growth inhibition [1]: -1.5% (inactive) | growth inhibition [2]: 0% (inactive) | growth inhibition [3]: 16.6% (inactive) | growth inhibition [4]: 26.1% (inactive) | growth inhibition [5]: -3.6% (inactive) | growth inhibition [6]: 4.15% (inactive)

CCCCc1ccc(Nc2nc(OC)c3ncn(C4CC(O)C(CO)O4)c3n2)cc1 (stereo not given)
growth inhibition [1]: 88.1% (active) | growth inhibition [2]: 90.2% (active) | growth inhibition [3]: 67.2% (inactive) | growth inhibition [4]: 57.8% (inactive) | growth inhibition [5]: 69.5% (inactive) | growth inhibition [6]: 86.8% (active)

CCOC(=O)CN/N=C(\N)CSS(=O)(=O)O
growth inhibition [1]: -5.25% (inactive) | growth inhibition [2]: -17.4% (inactive) | growth inhibition [3]: -2.05% (inactive) | growth inhibition [4]: 13.3% (inactive) | growth inhibition [5]: 9.65% (inactive) | growth inhibition [6]: 3.05% (inactive)

CC1C(c2ccccc2)=CCON1c1ccccc1 (stereo not given)
growth inhibition [1]: -2.9% (inactive) | growth inhibition [2]: -16.6% (inactive) | growth inhibition [3]: -24.4% (inactive) | growth inhibition [4]: 13.4% (inactive) | growth inhibition [5]: -3.75% (inactive) | growth inhibition [6]: -28.1% (inactive)

CCC(O)CNCc1ccnc2ccc(OC)cc12 (stereo not given)
growth inhibition [1]: 3.3% (inactive) | growth inhibition [2]: 2.9% (inactive) | growth inhibition [3]: 0.45% (inactive) | growth inhibition [4]: -45.4% (inactive) | growth inhibition [5]: -4.1% (inactive) | growth inhibition [6]: -12.1% (inactive)

O=C(Nc1ccc(Cl)cc1[N+](=O)[O-])Oc1ccc(-c2ccccc2)cc1Cl
growth inhibition [1]: 99.5% (active) | growth inhibition [2]: 99.7% (active) | growth inhibition [3]: 99.7% (active) | growth inhibition [4]: 99% (active) | growth inhibition [5]: 99.4% (active) | growth inhibition [6]: 99.7% (active)

COC(=O)C(CO)NC(=O)C(CC(C)C)NC(=O)C(CC(C)C)NC(=O)OCc1ccccc1 (stereo not given)
growth inhibition [1]: 34.6% (inactive) | growth inhibition [2]: 4.5% (inactive) | growth inhibition [3]: 16.6% (inactive) | growth inhibition [4]: 11.6% (inactive) | growth inhibition [5]: -5.1% (inactive) | growth inhibition [6]: 13.2% (inactive)

COC(=O)c1cccc(O)c1O
growth inhibition [1]: 12.9% (inactive) | growth inhibition [2]: -0.3% (inactive) | growth inhibition [3]: -1.5% (inactive) | growth inhibition [4]: -41.4% (inactive) | growth inhibition [5]: 18% (inactive) | growth inhibition [6]: -0.65% (inactive)

Nc1nc(N)c(N)c(Nc2ccc(Cl)cc2)n1
growth inhibition [1]: 27.5% (inactive) | growth inhibition [2]: 22.3% (inactive) | growth inhibition [3]: 9% (inactive) | growth inhibition [4]: 21.4% (inactive) | growth inhibition [5]: -1.95% (inactive) | growth inhibition [6]: 2.5% (inactive)

COC(=O)c1cc(/C=C/C(=O)Cc2ccccc2)cn1S(=O)(=O)c1ccccc1
growth inhibition [1]: -6.3% (inactive) | growth inhibition [2]: -9.6% (inactive) | growth inhibition [3]: -13.5% (inactive) | growth inhibition [4]: -23.9% (inactive) | growth inhibition [5]: 1.5% (inactive) | growth inhibition [6]: 1.9% (inactive)

COc1cc(C2c3c(cc(OC)c(O)c3OC)C=C(C(=O)O)C2CO)cc(OC)c1O (stereo not given)
growth inhibition [1]: 9.05% (inactive) | growth inhibition [2]: 5.35% (inactive) | growth inhibition [3]: -2.95% (inactive) | growth inhibition [4]: 24.3% (inactive) | growth inhibition [5]: -2.1% (inactive) | growth inhibition [6]: 14.3% (inactive)

COc1ccc(C2=NC(=O)OC2(C)C)cc1
growth inhibition [1]: -6.95% (inactive) | growth inhibition [2]: -20.2% (inactive) | growth inhibition [3]: -5.7% (inactive) | growth inhibition [4]: -11% (inactive) | growth inhibition [5]: -8.6% (inactive) | growth inhibition [6]: -10.2% (inactive)

CC(NCCOc1ccccc1)c1ccccc1 (stereo not given)
growth inhibition [1]: 9.1% (inactive) | growth inhibition [2]: 33.4% (inactive) | growth inhibition [3]: 3.2% (inactive) | growth inhibition [4]: 10.7% (inactive) | growth inhibition [5]: -0.75% (inactive) | growth inhibition [6]: 9.25% (inactive)

CN(C)C1=NC(NC2CCCCC2)(N(C)C)OC(N(C)C)=N1 (stereo not given)
growth inhibition [1]: 1% (inactive) | growth inhibition [2]: -0.9% (inactive) | growth inhibition [3]: 3.2% (inactive) | growth inhibition [4]: 20.2% (inactive) | growth inhibition [5]: 1.9% (inactive) | growth inhibition [6]: 10.8% (inactive)

NC(=O)CNc1ccc(CC2CCOC2=O)cc1 (stereo not given)
growth inhibition [1]: -7.45% (inactive) | growth inhibition [2]: -18.9% (inactive) | growth inhibition [3]: -5.9% (inactive) | growth inhibition [4]: 0.95% (inactive) | growth inhibition [5]: 0.6% (inactive) | growth inhibition [6]: -5.7% (inactive)

CSc1nc2cc(C)c(C)cc2[nH]1
growth inhibition [1]: -5.1% (inactive) | growth inhibition [2]: -3.1% (inactive) | growth inhibition [3]: 27.8% (inactive) | growth inhibition [4]: -25.5% (inactive) | growth inhibition [5]: 15.1% (inactive) | growth inhibition [6]: -6.85% (inactive)

O=c1cnc(=O)[nH][nH]1
growth inhibition [1]: -12.4% (inactive) | growth inhibition [2]: -17.2% (inactive) | growth inhibition [3]: -7% (inactive) | growth inhibition [4]: -18.1% (inactive) | growth inhibition [5]: 5.7% (inactive) | growth inhibition [6]: -5.4% (inactive)

C=C1C(=O)OC2(C)CCC1CC1OC1(C)CC/C=C(\C)CCC2OC(C)=O (stereo not given)
growth inhibition [1]: -3.95% (inactive) | growth inhibition [2]: -6.55% (inactive) | growth inhibition [3]: 17.4% (inactive) | growth inhibition [4]: 8.25% (inactive) | growth inhibition [5]: -3% (inactive) | growth inhibition [6]: 7.85% (inactive)

CCCCCCCCCCCCCCCCS(=O)(=O)N/N=C(\c1ccc(C(C)C)cc1)N1CCOCC1
growth inhibition [1]: 1.3% (inactive) | growth inhibition [2]: -18.4% (inactive) | growth inhibition [3]: 12.7% (inactive) | growth inhibition [4]: 9.3% (inactive) | growth inhibition [5]: -1.5% (inactive) | growth inhibition [6]: 5.75% (inactive)

NNC(=O)c1cccc2c1Oc1ccccc1S2
growth inhibition [1]: 21.5% (inactive) | growth inhibition [2]: -12.9% (inactive) | growth inhibition [3]: 10.9% (inactive) | growth inhibition [4]: -63.9% (inactive) | growth inhibition [5]: -11.9% (inactive) | growth inhibition [6]: 25.1% (inactive)

CN1CCN(C(=O)NC2CCCCC2)CC1
growth inhibition [1]: -2.1% (inactive) | growth inhibition [2]: -10.9% (inactive) | growth inhibition [3]: 3.35% (inactive) | growth inhibition [4]: -44.4% (inactive) | growth inhibition [5]: -8.4% (inactive) | growth inhibition [6]: -7.6% (inactive)
